In publication PMC5700166:

Key:
[1] = molecular target: T1, GST-Nv-NF-kB (Ser allele) (Nematostella vectensis, UniProt A7UNT2 2-411); assay: protein-binding microarray (PBM); PBM: ~300 nM protein, 6 mM HEPES pH 7.8, 80 mM KCl, 0.5 mM EDTA, 0.5 mM EGTA, 6% glycerol, 35 ng/ul poly-dIdC, 1% milk, 1 h, room temperature; Ap Aiptasia and Nv Nematostella (sea anemones) / Co Capsaspora / Aq Amphimedon (sponge) / Dm Drosophila / Hu human; RHD is the Rel homology domain; high values mean tight binding; conditions: dsDNA, one strand shown
T1 sequence: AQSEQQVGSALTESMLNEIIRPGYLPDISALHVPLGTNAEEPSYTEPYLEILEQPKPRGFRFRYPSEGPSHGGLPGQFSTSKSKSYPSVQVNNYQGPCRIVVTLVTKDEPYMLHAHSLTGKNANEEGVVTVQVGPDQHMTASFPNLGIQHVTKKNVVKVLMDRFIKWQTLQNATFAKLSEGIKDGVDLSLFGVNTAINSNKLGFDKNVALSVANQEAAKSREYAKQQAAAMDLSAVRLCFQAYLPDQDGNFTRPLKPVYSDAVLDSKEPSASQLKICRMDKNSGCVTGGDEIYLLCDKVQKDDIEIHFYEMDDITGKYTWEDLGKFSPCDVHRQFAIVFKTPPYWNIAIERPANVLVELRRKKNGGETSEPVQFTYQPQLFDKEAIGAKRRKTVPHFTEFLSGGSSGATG

GST-Hu-p50 = GST-Hu-p50 (Homo sapiens, UniProt P19838 7-356); assay: as above; conditions: dsDNA, one strand shown
GST-Hu-p50, sequence (P19838 7-356): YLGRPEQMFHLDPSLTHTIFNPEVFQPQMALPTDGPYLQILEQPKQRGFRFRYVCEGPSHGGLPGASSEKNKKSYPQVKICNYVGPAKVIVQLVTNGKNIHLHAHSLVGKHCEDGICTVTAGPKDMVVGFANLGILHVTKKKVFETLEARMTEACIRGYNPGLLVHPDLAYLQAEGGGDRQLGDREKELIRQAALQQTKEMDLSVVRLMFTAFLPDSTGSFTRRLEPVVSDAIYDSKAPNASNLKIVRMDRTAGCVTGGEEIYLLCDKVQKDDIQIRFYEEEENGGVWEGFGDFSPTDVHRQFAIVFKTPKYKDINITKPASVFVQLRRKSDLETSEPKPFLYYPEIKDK

Sequence	binding signal [1] [z-score]	binding signal (GST-Hu-p50) [z-score]
CCGATTAACATCAAATTCCCACTTGATGTTAATCGGGTCTTGATTCGCTTGACGCTGCTG	3.95	3.73
CCGATTAACATCAAACACTCCCCTGATGTTAATCGGGTCTTGATTCGCTTGACGCTGCTG	4.23	3.6
CCGATTAACATCACAGGGAAAAATGATGTTAATCGGGTCTTGATTCGCTTGACGCTGCTG	5.18	3.13
CCGATTAACATCAATTTTCCCAATGATGTTAATCGGGTCTTGATTCGCTTGACGCTGCTG	4.62	3.18
CCGATTAACATCAGGGGGGGACCTGATGTTAATCGGGTCTTGATTCGCTTGACGCTGCTG	3.87	3.99
CCGATTAACATCAGGGAAAACACTGATGTTAATCGGGTCTTGATTCGCTTGACGCTGCTG	5.79	4.24
CCGATTAACATCAAAATAATCCCTGATGTTAATCGGGTCTTGATTCGCTTGACGCTGCTG	3.57	3.58
CCGATTAACATCAGGAATTCACCTGATGTTAATCGGGTCTTGATTCGCTTGACGCTGCTG	2.04	3.81
CCGATTAACATCAAAAAAAATCCTGATGTTAATCGGGTCTTGATTCGCTTGACGCTGCTG	1.23	1.51
CCGATTAACATCAGGGGAGCACCTGATGTTAATCGGGTCTTGATTCGCTTGACGCTGCTG	3.94	4.33
CCGATTAACATCAGGAGTCCCCATGATGTTAATCGGGTCTTGATTCGCTTGACGCTGCTG	4.11	4.86
CCGATTAACATCAAAGGAATCCCTGATGTTAATCGGGTCTTGATTCGCTTGACGCTGCTG	1.78	1.2
CCGATTAACATCAAAACAACCCCTGATGTTAATCGGGTCTTGATTCGCTTGACGCTGCTG	2.19	3.88
CCGATTAACATCAGGACTGTCCCTGATGTTAATCGGGTCTTGATTCGCTTGACGCTGCTG	2.57	3.92
CCGATTAACATCAGGGCAGTACCTGATGTTAATCGGGTCTTGATTCGCTTGACGCTGCTG	2.24	2.22
CCGATTAACATCAGGGGATGGGATGATGTTAATCGGGTCTTGATTCGCTTGACGCTGCTG	4.39	2.85
CCGATTAACATCAGGGAAAATGATGATGTTAATCGGGTCTTGATTCGCTTGACGCTGCTG	6.52	2.44
CCGATTAACATCAACCCTCCCCCTGATGTTAATCGGGTCTTGATTCGCTTGACGCTGCTG	3.85	3.3
CCGATTAACATCACCAGTTTCCCTGATGTTAATCGGGTCTTGATTCGCTTGACGCTGCTG	4.89	2.39
CCGATTAACATCAGGGAATCTCATGATGTTAATCGGGTCTTGATTCGCTTGACGCTGCTG	3.31	2.5
CCGATTAACATCACGGGGAGTCCTGATGTTAATCGGGTCTTGATTCGCTTGACGCTGCTG	4.29	3.39
CCGATTAACATCAATAAATACCCTGATGTTAATCGGGTCTTGATTCGCTTGACGCTGCTG	6.32	5.25
CCGATTAACATCATGGGGACGACTGATGTTAATCGGGTCTTGATTCGCTTGACGCTGCTG	2.44	2.41
CCGATTAACATCAGGGGTTACCCTGATGTTAATCGGGTCTTGATTCGCTTGACGCTGCTG	4.21	3.9

Sequence	binding signal [1] [z-score]	binding signal (GST-Hu-p50) [z-score]
CCGATTAACATCAGGAGAACCCCTGATGTTAATCGGGTCTTGATTCGCTTGACGCTGCTG	1.24	3.68
CCGATTAACATCAGGGATTTTGATGATGTTAATCGGGTCTTGATTCGCTTGACGCTGCTG	2.92	2.85
CCGATTAACATCAGGGACACCCCTGATGTTAATCGGGTCTTGATTCGCTTGACGCTGCTG	3.24	4.03
CCGATTAACATCAAAAGACCCCCTGATGTTAATCGGGTCTTGATTCGCTTGACGCTGCTG	5.47	5.26
CCGATTAACATCAGGGGAGGAAATGATGTTAATCGGGTCTTGATTCGCTTGACGCTGCTG	4.9	3.1
CCGATTAACATCAATTCCCATGATGATGTTAATCGGGTCTTGATTCGCTTGACGCTGCTG	1.33	1.61
CCGATTAACATCAGGGGAGTACATGATGTTAATCGGGTCTTGATTCGCTTGACGCTGCTG	3.51	2.47
CCGATTAACATCAAGGATTCCCGTGATGTTAATCGGGTCTTGATTCGCTTGACGCTGCTG	2.82	2.13
CCGATTAACATCAGGGGGAAGCATGATGTTAATCGGGTCTTGATTCGCTTGACGCTGCTG	6.05	4.74
CCGATTAACATCAGGGAATATTATGATGTTAATCGGGTCTTGATTCGCTTGACGCTGCTG	5.41	3.86
CCGATTAACATCAGATTTTTCCCTGATGTTAATCGGGTCTTGATTCGCTTGACGCTGCTG	6.27	3.71
CCGATTAACATCAGAATTCCCGCTGATGTTAATCGGGTCTTGATTCGCTTGACGCTGCTG	3.89	3.53
CCGATTAACATCAGGGGGGGTACTGATGTTAATCGGGTCTTGATTCGCTTGACGCTGCTG	4.19	3.91
CCGATTAACATCAGAAATGGGAATGATGTTAATCGGGTCTTGATTCGCTTGACGCTGCTG	1.7	1.72
CCGATTAACATCAAAATTCCCAATGATGTTAATCGGGTCTTGATTCGCTTGACGCTGCTG	4.95	4.21
CCGATTAACATCAAGGGATTTTCTGATGTTAATCGGGTCTTGATTCGCTTGACGCTGCTG	5.14	4.49
CCGATTAACATCAGGGAATCCACTGATGTTAATCGGGTCTTGATTCGCTTGACGCTGCTG	3.63	2.79
CCGATTAACATCAGGGAAACCACTGATGTTAATCGGGTCTTGATTCGCTTGACGCTGCTG	4.02	3.94
CCGATTAACATCAGGGGGTGAAATGATGTTAATCGGGTCTTGATTCGCTTGACGCTGCTG	4.3	4.19
CCGATTAACATCAAATGGGAATTTGATGTTAATCGGGTCTTGATTCGCTTGACGCTGCTG	4.87	3.42
CCGATTAACATCAGGGACCTCCCTGATGTTAATCGGGTCTTGATTCGCTTGACGCTGCTG	1.67	3.27
CCGATTAACATCAGGAGAATCCCTGATGTTAATCGGGTCTTGATTCGCTTGACGCTGCTG	1.07	1.64
CCGATTAACATCAAAAACTACCCTGATGTTAATCGGGTCTTGATTCGCTTGACGCTGCTG	4.59	3.73
